Eleven compounds from the supplement of paper PMC11624193, “Coupling cellular drug-target engagement to downstream pharmacology with CeTEAM” (Nature Communications, 2024) can be followed below.

SMILES strings stand for the structures. Counter-ions that a name gives are not always drawn. A number with no mark means an inactive call.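 How the source made its calls: active = log2 fold change beyond 2 SD from the library mean after excluding viability outliers; inactive = within 2 SD.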

In this assay the target is PARP1 L713F-nLuc biosensor (HCT116) (UniProt P09874). As to the kind of experiment: PARP1 L713F-nLuc/akaLuc ratio relative to DMSO control (biosensor stabilization) (fold change); higher = more PARP1 biosensor stabilization (target engagement / stabilizer), active = hit call of the paper. The following applies: stock concentration (mM; final µM = stock mM x 1): 10; 24 h.
Sequence of PARP1 L713F-nLuc biosensor (HCT116) (P09874 whole entry L713F, looked up): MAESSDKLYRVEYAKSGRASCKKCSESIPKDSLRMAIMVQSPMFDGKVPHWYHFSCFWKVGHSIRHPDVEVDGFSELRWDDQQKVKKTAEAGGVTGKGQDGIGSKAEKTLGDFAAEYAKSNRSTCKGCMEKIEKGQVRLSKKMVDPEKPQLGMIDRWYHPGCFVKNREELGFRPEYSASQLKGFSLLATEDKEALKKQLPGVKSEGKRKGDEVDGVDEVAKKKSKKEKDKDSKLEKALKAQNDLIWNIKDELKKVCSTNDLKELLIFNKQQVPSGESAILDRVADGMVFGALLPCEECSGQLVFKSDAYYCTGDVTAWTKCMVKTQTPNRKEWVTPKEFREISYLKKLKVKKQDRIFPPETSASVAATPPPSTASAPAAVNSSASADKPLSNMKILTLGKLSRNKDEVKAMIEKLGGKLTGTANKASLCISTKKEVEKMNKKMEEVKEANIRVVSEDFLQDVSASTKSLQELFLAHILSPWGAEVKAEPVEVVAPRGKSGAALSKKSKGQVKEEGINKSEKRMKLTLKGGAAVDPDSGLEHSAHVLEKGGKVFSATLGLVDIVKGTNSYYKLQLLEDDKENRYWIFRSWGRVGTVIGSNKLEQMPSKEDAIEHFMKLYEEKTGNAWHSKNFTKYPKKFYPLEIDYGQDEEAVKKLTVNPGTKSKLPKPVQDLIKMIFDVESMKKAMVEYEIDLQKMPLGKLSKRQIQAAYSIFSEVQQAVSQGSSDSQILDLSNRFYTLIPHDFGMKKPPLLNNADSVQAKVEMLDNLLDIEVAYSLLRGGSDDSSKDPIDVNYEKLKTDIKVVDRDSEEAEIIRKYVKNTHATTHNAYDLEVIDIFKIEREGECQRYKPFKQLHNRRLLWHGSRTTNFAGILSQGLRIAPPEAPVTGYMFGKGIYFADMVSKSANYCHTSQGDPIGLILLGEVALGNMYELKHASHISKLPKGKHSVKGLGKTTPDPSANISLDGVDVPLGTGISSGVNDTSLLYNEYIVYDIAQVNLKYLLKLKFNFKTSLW
For `C[C@]12CCCN1CC1=NNC(=O)c3cc(F)cc4[nH]c2c1c34` [Pamiparib], the “PARP1 L713F-nLuc/akaLuc ratio” value was 5.97 (active). The value for `Cc1ccc(C(=O)Nc2ccc(S(=O)(=O)O)c3cc(S(=O)(=O)O)cc(S(=O)(=O)O)c23)cc1NC(=O)c1cccc(NC(=O)Nc2cccc(C(=O)Nc3cc(C(=O)Nc4ccc(S(=O)(=O)O)c5cc(S(=O)(=O)O)cc(S(=O)(=O)O)c45)ccc3C)c2)c1` [Suramin (sodium salt)] was 0.738.

Consider `Cc1cc(-c2ccccc2)cc(C(=O)NNS(=O)(=O)c2cccc(O)c2)c1F`, for which the “PARP1 L713F-nLuc/akaLuc ratio” value is 1.16. As to `COc1ccc2[nH]cc(/C=C3\C(=O)Nc4ccc(NC(=O)CCN5CCCCC5)cc43)c2c1`, the “PARP1 L713F-nLuc/akaLuc ratio” value is 0.931. Take `CNC(=O)c1ccc(C)c(-n2c(C)cc(OCc3ccc(F)cc3F)c(Br)c2=O)c1`: the “PARP1 L713F-nLuc/akaLuc ratio” value is 0.728. The value for `CN1CCN(c2ccc(-c3cccc(CN4CCOCC4)c3)cc2NC(=O)c2c[nH]c(=O)cc2C(F)(F)F)CC1` was 0.636; that for `CC[C@@](C)(Nc1ccnc(-c2c[nH]c3ncccc23)n1)C(=O)NCC(F)(F)F` [Decernotinib] was 0.707. On to `N#Cc1c(O)c2c(-c3ccc(-c4ccccc4O)cc3)csc2[nH]c1=O`, for which the “PARP1 L713F-nLuc/akaLuc ratio” value is 0.692. As for `COc1cc2c(Oc3ccc4[nH]c(C)cc4c3F)ncnc2cc1OCCCN1CCCC1` [Cediranib (AZD2171)], the “PARP1 L713F-nLuc/akaLuc ratio” value was 1.46. The value for `COC(=O)c1cccc(NC(=O)NC2CCN(c3ccnc(Nc4ccc(F)cc4)n3)C2)c1` (stereo unspecified) was 1.07. The value for `O=C(O)CNC(=O)c1nc(Cl)c2ccccc2c1O` was 0.618.
